DT40 TDP1 no CPT = qHTS for Inhibitors of human tyrosyl-DNA phosphodiesterase 1 (TDP1): qHTS in cells in absence of CPT; DT40 Tdp1-/- hTDP1 cells, no CPT, ATP luminescence, 48 h; Potency, µM (highest dose often 46.2 µM), for inactives: at the top dose activity change, negative = growth inhibition, most hits filed as inhibitors; actives 15% (n = 420,000); further: on the % scale 0 is the no-effect control and ±100 the full control effect; nearly all actives have a fitted effect of over 55% in size
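Growth of hTDP1-complemented DT40 Tdp1-knockout cells is measured by ATP luminescence after at least 48 hr compound exposure at 37 °C, with DMSO substituting for the 20 nM CPT used in the parallel screen.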
ATXN viability = reduces viability in counter-screen for ATXN expression inhibitors. S2 cells (HEK-293 line with an ATXN2-luciferase reporter) viability, CellTiter-Fluor protease fluorescence, 24 h. actives 0.49% (n = 400,000). AID 651635. Potency, µM (highest dose often 56.7 µM), usual class: cytotoxic; further: nearly all actives have a fitted effect of over 40% in size
ATXN2 expr inh = inhibitors of ATXN2 expression | HEK-293 ATXN2-luciferase reporter, luminescence, 24 h | Potency, µM (titrated, usually from 57 µM), for the others: top-dose activity change, negative = inhibition, actives largely listed as inhibitors | actives 0.72% (n = 360,000); further: on the % scale 0 is the no-effect control and ±100 the full control effect; nearly all actives have a fitted effect of over 55% in size
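ATXN2-luciferase reporter cells (luciferase flanked by upstream and downstream ATXN2 gene portions) were treated 24 h at 37 °C with compounds at up to 57 uM. SteadyGlo luminescence gave expression; GF-AFC fluorescence gave viability.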
DT40 TDP1 CPT = growth inhibition of DT40 Tdp1-/-;hTDP1 cells with camptothecin (screen for TDP1 inhibitors); chicken DT40 Tdp1-/-;hTDP1 cells + 20 nM CPT, ATP luminescence, 48 h; actives 12% (n = 420,000); Potency, µM (series often up to 46.2 µM), inactives show at the top dose activity change, negative = growth inhibition, most hits filed as inhibitors; further: on the % scale 0 is the no-effect control and ±100 the full control effect; nearly all actives have a fitted effect of over 55% in size
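Chicken DT40 Tdp1-/- cells stably complemented with human TDP1 were seeded at 400 cells/well in medium containing 20 nM camptothecin, exposed to pin-transferred compounds, and grown at 37 °C for at least 48 hr. Viability was read as ATP luminescence.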
HepG2 tox = kills HepG2 cells in TGF-b inhibitor counter-screen; HepG2 CAGA-GFP viability, ATP luminescence, 18 h; Potency, µM (series often up to 46.1 µM), for the others: at the top dose activity change, negative = cytotoxicity, actives largely listed as cytotoxic; actives 0.76% (n = 410,000)
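HepG2 CAGA-GFP cells (1000/well, DMEM with 1% FBS) received compound, then TGF-beta at 500 pg/mL final, and were incubated 18 hours at 37 degrees C. Viability was read by CellTiter-Glo luminescence. Media-only wells were set as complete cell-killing and DMSO as no toxicity.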
TGFb inhibitor = blocks TGF-b signaling; AID 588855; Potency, µM (series often up to 46.1 µM), without a hit: at the highest dose activity, negative = inhibition, usual class: inhibitors; actives 1.2% (n = 410,000); HepG2 CAGA-GFP TGF-b/SMAD3 reporter, GFP fluorescence, 18 h; TGF-beta stimulated, 500 pg/mL final; further: on the % scale 0 is the no-effect control and ±100 the full control effect; nearly all actives have a fitted effect of over 65% in size
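GFP signal (ex488/em500-530) from TGF-beta-stimulated HEPG2 CAGA-GFP cells, 500 pg/mL final, 18 h at 37 degrees C in DMEM plus 1% FBS, normalized to unstimulated and DMSO-stimulated controls.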
Numbers without * were called inactive; i = inactive; ? = inconclusive; . = not tested or not shown; [ ] = dose if it differs, or a comment. Shown are actives, neighbours in structure and some others; about 17% of the full set was active somewhere. The call rests on the fitted dose curve; in most records, active means well fitted curve in the direction sought with a large enough effect; inconclusive means small, poorly fitted or top-dose-only effect, or another doubt; inactive means no such curve, though single readings can be large; an effect the other way counts as inactive or inconclusive. Potency means the concentration at half of the fitted maximal effect.

SMILES	DT40 TDP1 no CPT	ATXN viability	ATXN2 expr inh	DT40 TDP1 CPT	HepG2 tox	TGFb inhibitor
Cc1ccc(NC(=O)C2C3C=CC4(CN(Cc5cccnc5)C(=O)C24)O3)cc1F (centres undefined)	3.4%	i	4.8%	-2.2%	-7.6%	8.9%
CCCN(CCC)CCNC(=O)C1CCN(c2nc3ccc(CC)cc3s2)CC1	6.51µM*	.	.	8.2µM*	-61.6%	?
Nc1nonc1-c1nc2ccccc2n1CC(=O)Nc1ccccc1C(=O)O	?	i	40.4%	?	-3.6%	0.5%
O=C(OCc1ccco1)c1ccc2c(c1)N(Cc1cccc(F)c1)C(=O)c1ccccc1S2	.	i	11.4%	.	-10.2%	7.9%
COC(=O)c1ccccc1NC(=O)c1ccc(=O)n(Cc2cccc(C)c2)c1	?	?	-6.7%	?	-22.1%	-10.8%
O=C(Nc1nccs1)c1cccc(N2C(=O)c3cccc4c([N+](=O)[O-])ccc(c34)C2=O)c1	3.66µM*	?	?	5.17µM*	-8.6%	-26.2%
CCOC(=O)c1ccc(NC(=O)Cn2c(-c3nonc3N)nc3ccccc32)cc1	?	?	.	16.4µM*	4.0%	-11.8%
Cn1nc(C(=O)OCc2ccc(Br)cc2F)c2ccccc2c1=O	-28.6%	i	-1.1%[11.3 µM]	-24.0%	-11.5%	-8.9%
O=C(NCCN1CCCC1)c1ccc2c(=O)n(CCc3ccccc3)c(=O)[nH]c2c1	29.1µM*	i	3.8%	18.4µM*	-0.4%	0.9%
c1ccc2c(c1)[nH]c1nc(SCCN3CCOCC3)nnc12	?	i	1.8%	-21.5%	-16.4%	-7.1%
O=C1CCCC2=C1C1(CCCCC1)N=C(Nc1nc3ccccc3o1)N2	13µM*	i	3.1%	?	-22.2%	12.3%
NC(=S)NN=Cc1nccc2c(N)cccc12	1.16µM*	.	.	1.84µM*	-12.3%	-26.3%
O=C(NCc1ccccc1Cl)C1CCCN(c2nc3ccccc3n3cccc23)C1 (centres undefined)	20.6µM*	.	.	18.4µM*	-18.3%	-19.7%
CCOC(=O)N1CCC(NC(=O)c2cnn3c(C(F)(F)F)cc(-c4cccc(OC)c4)nc23)CC1	16.4µM*	i	?	13µM*	-13.8%	-25.3%
Cc1ccc2nc(-c3ccccn3)c(Nc3ccc(F)cc3)n2c1	2.31µM*	?	?	2.06µM*	-13.7%	0.0%
O=S(=O)(Nc1c(S(=O)(=O)c2ccccc2)c2nc3ccccc3nc2n1C1CCCCC1)c1ccccc1	5.17µM*	i	-20.4%	9.2µM*	-27.2%	?
CCCCCCn1c(N2CCN(c3ccccc3)CC2)nc2c1c(=O)n(C)c(=O)n2C	20.6µM*	?	-24.7%	?	-19.7%	8.5%
Cc1ccc(C)c(Cn2nnc3c(=O)[nH]c(C4CCN(S(=O)(=O)c5ccc(S(=O)(=O)N(C)C)cc5)CC4)nc32)c1	?	i	23.9%	18.4µM*	-2.2%	2.4%
Cc1ccc([C@H]2C[C@H](O)[C@@H](n3cc(-c4ccc(F)cc4)nn3)CN2Cc2cccs2)cc1	16.4µM*	?	?	?	-25.2%	2.6%
Cc1ccc(C(=O)NNc2c3ccccc3nc3ccccc23)cc1	10.3µM*	?	-0.9%	13µM*	-13.2%	-11.0%
CN(c1ccccc1C(N)=O)S(=O)(=O)c1ccccc1	-14.0%	i	-16.9%	3.0%	-0.1%	16.2%
COc1cc2ccc(C(C)=NNC(N)=S)cc2cc1OC	14.6µM*	?	.	?	-55.2%	?
CC(=C/c1ccc(C(C)C)cc1)/C=N/NC(=O)Cn1nnnc1N	-28.1%	i	12.9%	-14.0%	0.2%	0.1%
O=C(C1CCN(S(=O)(=O)N2CCC3(CC2)OCCO3)CC1)N1CCc2ccccc2C1	16.4µM*	i	-0.6%	?	-7.4%	?

Assay outcomes deposited in PubChem by National Center for Advancing Translational Sciences (NCATS).
